From PubChem BioAssay
NR5A2 inv ag = LRH-1 (NR5A2) inverse agonists, primary screen, cell-based, luminescence, HEK293T, StAR-luciferase reporter | Nuclear receptor subfamily 5 group A member 2 (Homo sapiens), O00482 | LRH-1 transfected, 24 h | inhibition, % at 3.6 µM | hit rate 0.13% among 360,000;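 active means inhibition above the mean inhibition of all tested compounds plus 3 SD, cut at about 73% in these data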
NCOA3 inh = SRC3 coactivator transcriptional activity inhibitors, primary screen, cell-based, luminescence; hit rate 0.17% among 360,000; inhibition, % at 3.6 µM; HEK293 GAL4-SRC3 luciferase reporter; AID 588352, 2011; Nuclear receptor coactivator 3 (Homo sapiens), Q9Y6Q9;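 active means inhibition above a per-campaign cutoff, the mean of all compounds plus 3 SD, cut at about 60% in these data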;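 further: higher means less SRC3-driven luciferase light from the GAL4 reporter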
Gli-Sufu block = Gli-Sufu pathway antagonists, primary screen, luciferase luminescence, Sufu-KO-LIGHT cells, uHTS | Sufu-KO-LIGHT fibroblasts, Gli luciferase reporter luminescence | hit rate 0.74% among 340,000 | inhibition, % at 5 µM;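 active means inhibition above about 55%, limit read from the data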
NCOA1 inh = SRC1 coactivator transcriptional activity inhibitors, primary screen, cell-based, luminescence. HEK293 GAL4-SRC1 luciferase reporter. Nuclear receptor coactivator 1 (Homo sapiens), Q15788. hit rate 0.12% among 360,000. AID 588354, 2011. inhibition, % at 3.6 µM;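 active means inhibition above the campaign mean plus 3 SD, with each screening campaign given its own cutoff, cut at about 60% in these data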
NR2F2 inh = NR2F2 transcriptional activity inhibitors, primary screen, cell-based, luciferase reporter, HEK293T, luminescence; hit rate 0.7% among 370,000; COUP transcription factor 2 (Homo sapiens), P24468; inhibition, % at 8.6 µM; HEK293T NGFI-A luciferase reporter;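 active means inhibition above a per-plate cutoff, mean inhibition of test wells between control levels plus 3 SD, cut at about 38% in these data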;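 further: cells cotransfected with COUP-TFII expression vector driving the NGFI-A reporter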
Target sequence (P24468 whole entry, looked up): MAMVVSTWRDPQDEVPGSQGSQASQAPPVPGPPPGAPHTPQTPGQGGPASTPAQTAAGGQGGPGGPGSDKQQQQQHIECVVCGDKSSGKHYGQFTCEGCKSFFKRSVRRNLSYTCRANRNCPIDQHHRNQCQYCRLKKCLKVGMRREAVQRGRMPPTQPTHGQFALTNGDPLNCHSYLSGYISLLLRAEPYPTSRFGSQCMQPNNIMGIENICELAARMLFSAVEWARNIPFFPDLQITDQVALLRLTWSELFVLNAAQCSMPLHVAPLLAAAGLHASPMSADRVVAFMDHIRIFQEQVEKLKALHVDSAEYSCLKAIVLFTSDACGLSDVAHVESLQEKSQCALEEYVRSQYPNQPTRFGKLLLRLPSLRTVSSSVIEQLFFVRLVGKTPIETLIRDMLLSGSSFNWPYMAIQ
NCOA2 inhibitor = inhibition of GAL4-SRC2 driven luciferase reporter, primary screen, SRC2 inhibitor project, cell-based, luminescence; Nuclear receptor coactivator 2 (Homo sapiens), Q15596; HEK293 GAL4-SRC2 luciferase reporter; inhibition, % at 9 µM; hit rate 0.17% among 370,000; AID 651957, 2012;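 active means inhibition above the mean inhibition of all tested compounds plus 3 SD, set per campaign, cut at about 52% in these data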
VP16 Luc counter = Gal4-VP16 luciferase reporter inhibitors, counter-screen for COUP-TFII antagonist project, cell-based, luminescence, HEK293; shares compounds with NR2F2 inh; inhibition, % at 8.5 µM; hit rate 25% among 2,500; in the data active means inhibition above about 13%
NR2F2 inh conf = NR2F2 transcriptional activity inhibitors, confirmation, cell-based, luciferase reporter, HEK293, triplicate; HEK293 NGFI-A luciferase reporter, luminescence; inhibition, % at 8.5 µM; shares compounds with NR2F2 inh; hit rate 45% among 2,500;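 active means mean inhibition over three repeats above a set limit taken from the earlier primary screen, cut at about 38% in these data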
Hits are given with their value. In the library only some 1.3% were active in any assay of this set; here they are far more common.

Screening CC1(C)CC(=O)c2c(Cc3ccccc3)noc2C1 returned NR5A2 inv ag inactive, NCOA3 inh inactive, Gli-Sufu block inactive, NCOA1 inh inactive, NR2F2 inh inactive and NCOA2 inhibitor inactive.
Screening C=CCN1C(C(=O)OCC)CSCCS1(=O)=O (stereo not drawn) returned NR2F2 inh inactive and NCOA2 inhibitor inactive.
`COC(=O)CN1C(=O)COc2ccc(S(=O)(=O)N3CCOCC3)cc21` gave NR5A2 inv ag inactive, NCOA3 inh inactive, Gli-Sufu block inactive, NCOA1 inh inactive, NR2F2 inh inactive and NCOA2 inhibitor inactive.
`Cc1ccc(C(=O)NC2CCCc3c2cnn3-c2ccc(F)cc2F)cn1` (stereo not drawn) gave NR5A2 inv ag inactive, NCOA3 inh inactive, NCOA1 inh inactive, NR2F2 inh 56, NCOA2 inhibitor inactive, VP16 Luc counter inactive and NR2F2 inh conf 59.
For COc1ccc(-c2csc(NC(=O)COc3ccc(N(C)S(=O)(=O)c4ccc(C)cc4)cc3)n2)cc1 the results were NR5A2 inv ag inactive, NCOA3 inh inactive, Gli-Sufu block inactive, NCOA1 inh inactive, NR2F2 inh 40, NCOA2 inhibitor inactive, VP16 Luc counter inactive and NR2F2 inh conf inactive.
For C[C@H](CO)N1C[C@H](C)[C@H](CN(C)C(=O)Nc2cccc(F)c2)OCc2cnnn2CCCC1=O the results were NR2F2 inh inactive and NCOA2 inhibitor inactive.
Screening Cc1ccc2[nH]c3c(NCc4ccco4)ncnc3c2c1 returned NR5A2 inv ag inactive, NCOA3 inh inactive, Gli-Sufu block inactive, NCOA1 inh inactive, NR2F2 inh 47, NCOA2 inhibitor inactive, VP16 Luc counter inactive and NR2F2 inh conf inactive.
Screening COC(=O)c1ccc(COC(=O)c2[nH]c(C)c(C(C)=O)c2C)o1 returned NR5A2 inv ag inactive, NCOA3 inh inactive, Gli-Sufu block inactive, NCOA1 inh inactive, NR2F2 inh 41, NCOA2 inhibitor inactive, VP16 Luc counter inactive and NR2F2 inh conf inactive.
Screening COc1cc(NC(=O)c2ccccn2)cc(OC)c1OC returned NR5A2 inv ag inactive, NCOA3 inh inactive, Gli-Sufu block inactive, NCOA1 inh inactive, NR2F2 inh inactive and NCOA2 inhibitor inactive.
`CCOC(=O)N1CCN(C(=O)c2ccc3c(c2)N(Cc2ccc(F)cc2)CCS3)CC1` gave NR5A2 inv ag inactive, NCOA3 inh inactive, Gli-Sufu block inactive, NCOA1 inh inactive, NR2F2 inh 37.8, NCOA2 inhibitor inactive, VP16 Luc counter inactive and NR2F2 inh conf inactive.
Screening Cc1ccc(CCNc2ncnc(Cl)c2N)cc1 returned NR5A2 inv ag inactive, NCOA3 inh inactive, Gli-Sufu block inactive, NCOA1 inh inactive, NR2F2 inh 64, NCOA2 inhibitor inactive, VP16 Luc counter inactive and NR2F2 inh conf 49.
`CC(=O)N1CCCc2cc(S(=O)(=O)N3CCCC(C(=O)N4CCN(c5ccccc5)CC4)C3)ccc21` (stereo not drawn) gave NR5A2 inv ag inactive, NCOA3 inh inactive, Gli-Sufu block inactive, NCOA1 inh inactive, NR2F2 inh 41, NCOA2 inhibitor inactive, VP16 Luc counter inactive and NR2F2 inh conf inactive.
O=C(c1cc(COc2ccc(F)cc2Cl)on1)N1CCC(c2ccncc2)CC1 was read as NR5A2 inv ag inactive, NCOA3 inh inactive, Gli-Sufu block inactive, NCOA1 inh inactive, NR2F2 inh 39, NCOA2 inhibitor inactive, VP16 Luc counter inactive and NR2F2 inh conf inactive.
For CC(C)(C)C1=CC(CC(N)=O)(C(C)(C)C)OC1=O (stereo not drawn) the results were NR2F2 inh inactive and NCOA2 inhibitor inactive.
Screening O=c1[nH]cnc2c1ncn2C1OC(CO)C(O)C1O (stereo not drawn) returned NR5A2 inv ag inactive, NCOA3 inh inactive, Gli-Sufu block inactive, NCOA1 inh inactive, NR2F2 inh inactive and NCOA2 inhibitor inactive.
For C#CCn1cc[n+](CC(=O)N(C)C)c1 the results were NR5A2 inv ag inactive, NCOA3 inh inactive, Gli-Sufu block inactive, NCOA1 inh inactive, NR2F2 inh inactive and NCOA2 inhibitor inactive.
For COc1ccc(C(=O)O/N=C(\N)c2ccccn2)cc1 the results were NR5A2 inv ag inactive, NCOA3 inh inactive, Gli-Sufu block inactive, NCOA1 inh inactive, NR2F2 inh 48.2, NCOA2 inhibitor inactive, VP16 Luc counter inactive and NR2F2 inh conf inactive.
For CC(C)(C)c1ccc(-c2nnc3n2N=C(c2ccc(-c4ccccc4)cc2)CS3)cc1 the results were NR2F2 inh inactive and NCOA2 inhibitor inactive.
Screening Nc1nc2ncc(CNc3ccc(C(=O)N[C@@H](CCC(=O)O)C(=O)O)cc3)nc2c(=O)[nH]1 returned NR5A2 inv ag inactive, NCOA3 inh inactive, Gli-Sufu block inactive, NCOA1 inh inactive, NR2F2 inh inactive and NCOA2 inhibitor inactive.
Screening CCN(CC)c1nc2ccccc2[nH]c1=O returned NR5A2 inv ag inactive, NCOA3 inh inactive, Gli-Sufu block inactive, NCOA1 inh inactive, NR2F2 inh inactive and NCOA2 inhibitor inactive.
Screening O=C(COC(=O)c1ccc(Br)o1)NCc1ccc(Cl)cc1 returned NR5A2 inv ag inactive, NCOA3 inh inactive, Gli-Sufu block inactive, NCOA1 inh inactive, NR2F2 inh inactive and NCOA2 inhibitor inactive.
Screening On1ccccc1=S returned NR5A2 inv ag inactive, NCOA3 inh inactive, Gli-Sufu block 74, NCOA1 inh inactive, NR2F2 inh 66, NCOA2 inhibitor inactive, VP16 Luc counter 87 and NR2F2 inh conf 46.
`COc1ccc(NC(=O)COc2ccc(N(C)S(=O)(=O)c3ccc(Cl)cc3)cc2)cc1OC` gave NR5A2 inv ag inactive, NCOA3 inh inactive, Gli-Sufu block inactive, NCOA1 inh inactive, NR2F2 inh 59, NCOA2 inhibitor inactive, VP16 Luc counter inactive and NR2F2 inh conf 58.
